Reference: article PMC7862700, “An all-to-all approach to the identification of sequence-specific readers for epigenetic DNA modifications on cytosine”

What was measured:
Test in all cases: DAPPL (digital affinity profiling via proximity ligation, sequencing); 10 mM Tris-HCl pH 7.5, 50 mM NaCl, 1 mM DTT, 4% glycerol, room temperature, 30 min; GST-TFs on glutathione beads, 16-mer random dsDNA library, 0.1% formaldehyde crosslink after washing; high values mean tight binding
[1] = biological target: T1, FLI1 (Homo sapiens, UniProt Q01543 1-452); details: protein: recombinant; tags: N-terminal GST; dsDNA, one strand shown
T1 sequence: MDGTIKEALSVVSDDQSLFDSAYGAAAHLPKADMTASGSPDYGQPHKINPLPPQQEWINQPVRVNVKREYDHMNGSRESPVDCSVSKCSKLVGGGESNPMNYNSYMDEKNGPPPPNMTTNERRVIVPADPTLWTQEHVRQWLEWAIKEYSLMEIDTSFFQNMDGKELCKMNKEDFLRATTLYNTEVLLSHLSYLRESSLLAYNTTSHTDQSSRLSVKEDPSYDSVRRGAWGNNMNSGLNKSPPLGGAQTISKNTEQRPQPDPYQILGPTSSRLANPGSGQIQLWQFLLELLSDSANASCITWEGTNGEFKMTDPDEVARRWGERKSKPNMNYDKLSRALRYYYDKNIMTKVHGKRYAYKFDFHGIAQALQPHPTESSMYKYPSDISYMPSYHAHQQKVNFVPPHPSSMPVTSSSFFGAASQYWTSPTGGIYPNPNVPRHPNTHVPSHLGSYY
How it was run: (§1)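 Binding signal is each hexamer's read frequency for a factor divided by its frequency in the tag-only sample. The factors were GST-fused human transcription factors from yeast, captured on glutathione beads, DNA-barcoded and pooled with that sample. Pools were incubated with 200 nmole of a random double-stranded 16-mer DNA library in Tris/NaCl/DTT/glycerol buffer at room temperature for 30 min, then washed, crosslinked with 0.1% formaldehyde, proximity-ligated with BsaI/T4 ligase (1 h, 37 °C), PCR-amplified and sequenced on an Illumina NextSeq500.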

[2] = biological target: T2, ELK1 (Homo sapiens, UniProt P19419 1-428); details: protein: recombinant; tags: N-terminal GST; dsDNA, one strand shown
T2 sequence: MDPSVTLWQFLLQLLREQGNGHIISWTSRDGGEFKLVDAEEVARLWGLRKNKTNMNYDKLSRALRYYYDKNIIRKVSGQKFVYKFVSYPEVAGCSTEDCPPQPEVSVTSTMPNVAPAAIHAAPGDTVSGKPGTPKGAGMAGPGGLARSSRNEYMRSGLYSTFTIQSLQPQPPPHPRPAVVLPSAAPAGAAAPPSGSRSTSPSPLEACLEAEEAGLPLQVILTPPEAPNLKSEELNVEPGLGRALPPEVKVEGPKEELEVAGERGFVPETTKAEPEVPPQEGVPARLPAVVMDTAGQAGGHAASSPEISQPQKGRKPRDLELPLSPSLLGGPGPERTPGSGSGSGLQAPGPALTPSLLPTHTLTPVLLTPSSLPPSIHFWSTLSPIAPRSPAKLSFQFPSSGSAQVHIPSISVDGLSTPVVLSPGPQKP
How it was run: as §1

[3] = biological target: T3, GABPA (Homo sapiens, UniProt Q06546 1-454); details: protein: recombinant; tags: N-terminal GST; dsDNA, one strand shown
T3 sequence: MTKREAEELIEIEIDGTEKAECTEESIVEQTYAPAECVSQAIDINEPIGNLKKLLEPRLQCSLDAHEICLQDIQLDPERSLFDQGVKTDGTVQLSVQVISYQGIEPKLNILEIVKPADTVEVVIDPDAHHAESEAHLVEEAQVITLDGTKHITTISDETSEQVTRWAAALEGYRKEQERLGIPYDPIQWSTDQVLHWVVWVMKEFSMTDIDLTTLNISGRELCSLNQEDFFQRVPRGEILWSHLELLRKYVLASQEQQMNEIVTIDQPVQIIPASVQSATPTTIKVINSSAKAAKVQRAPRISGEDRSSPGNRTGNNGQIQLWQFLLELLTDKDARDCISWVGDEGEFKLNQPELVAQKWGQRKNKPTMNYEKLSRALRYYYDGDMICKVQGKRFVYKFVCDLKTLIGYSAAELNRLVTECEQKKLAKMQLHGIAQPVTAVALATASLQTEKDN
How it was run: as §1

[4] = biological target: T4, ERG (Homo sapiens, UniProt P11308 1-479); details: protein: recombinant; tags: N-terminal GST; dsDNA, one strand shown
T4 sequence: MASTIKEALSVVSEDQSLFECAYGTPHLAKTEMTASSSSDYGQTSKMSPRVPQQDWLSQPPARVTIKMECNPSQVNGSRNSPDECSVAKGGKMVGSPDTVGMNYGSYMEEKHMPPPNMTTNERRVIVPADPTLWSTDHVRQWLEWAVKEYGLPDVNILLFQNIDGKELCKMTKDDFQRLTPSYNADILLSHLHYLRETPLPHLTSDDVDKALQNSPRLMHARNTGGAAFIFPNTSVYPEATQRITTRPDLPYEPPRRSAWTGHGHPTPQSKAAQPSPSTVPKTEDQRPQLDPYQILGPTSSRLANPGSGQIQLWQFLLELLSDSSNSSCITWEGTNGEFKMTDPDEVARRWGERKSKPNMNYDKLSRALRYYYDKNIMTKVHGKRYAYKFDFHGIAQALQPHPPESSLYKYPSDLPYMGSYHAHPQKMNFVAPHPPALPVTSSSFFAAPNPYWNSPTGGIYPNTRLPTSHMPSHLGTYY
How it was run: as §1

[5] = biological target: ELF1 (Homo sapiens, UniProt P32519 1-619); details: protein: recombinant; tags: N-terminal GST; dsDNA, one strand shown
Chain of ELF1 (P32519 whole entry): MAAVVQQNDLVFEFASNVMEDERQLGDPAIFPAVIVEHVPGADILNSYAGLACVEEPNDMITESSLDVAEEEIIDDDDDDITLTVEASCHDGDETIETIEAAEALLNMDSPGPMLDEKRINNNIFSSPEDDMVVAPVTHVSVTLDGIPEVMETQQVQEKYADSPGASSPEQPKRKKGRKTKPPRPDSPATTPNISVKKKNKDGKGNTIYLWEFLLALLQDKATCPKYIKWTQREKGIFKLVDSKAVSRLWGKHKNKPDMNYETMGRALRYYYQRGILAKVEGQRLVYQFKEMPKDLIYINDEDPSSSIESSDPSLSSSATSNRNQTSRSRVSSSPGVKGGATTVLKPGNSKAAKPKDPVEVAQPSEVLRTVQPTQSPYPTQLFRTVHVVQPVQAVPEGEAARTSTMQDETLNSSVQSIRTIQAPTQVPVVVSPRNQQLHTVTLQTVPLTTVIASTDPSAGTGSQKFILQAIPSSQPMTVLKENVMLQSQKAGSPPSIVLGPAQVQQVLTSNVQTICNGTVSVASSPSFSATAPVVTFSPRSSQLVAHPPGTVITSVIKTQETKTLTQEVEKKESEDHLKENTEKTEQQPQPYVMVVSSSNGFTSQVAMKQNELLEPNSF
How it was run: as §1

[6] = biological target: T5, EHF (Homo sapiens, UniProt Q9NZC4 1-300); details: protein: recombinant; tags: N-terminal GST; dsDNA, one strand shown
T5 sequence: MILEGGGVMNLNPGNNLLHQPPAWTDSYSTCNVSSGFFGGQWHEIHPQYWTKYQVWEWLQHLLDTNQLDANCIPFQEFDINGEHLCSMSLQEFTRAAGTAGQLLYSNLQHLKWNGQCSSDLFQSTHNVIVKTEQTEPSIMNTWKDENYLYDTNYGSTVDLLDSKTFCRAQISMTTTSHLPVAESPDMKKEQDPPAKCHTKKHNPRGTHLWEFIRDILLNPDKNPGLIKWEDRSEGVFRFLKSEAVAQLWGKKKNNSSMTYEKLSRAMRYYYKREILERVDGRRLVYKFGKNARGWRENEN
How it was run: as §1

[7] = biological target: SPI1 (Homo sapiens, UniProt P17947 1-270); details: protein: recombinant; tags: N-terminal GST; dsDNA, one strand shown
How it was run: as §1

[8] = biological target: SPIB (Homo sapiens, UniProt Q01892 1-262); details: protein: recombinant; tags: N-terminal GST; dsDNA, one strand shown
Chain of SPIB (Q01892 whole entry): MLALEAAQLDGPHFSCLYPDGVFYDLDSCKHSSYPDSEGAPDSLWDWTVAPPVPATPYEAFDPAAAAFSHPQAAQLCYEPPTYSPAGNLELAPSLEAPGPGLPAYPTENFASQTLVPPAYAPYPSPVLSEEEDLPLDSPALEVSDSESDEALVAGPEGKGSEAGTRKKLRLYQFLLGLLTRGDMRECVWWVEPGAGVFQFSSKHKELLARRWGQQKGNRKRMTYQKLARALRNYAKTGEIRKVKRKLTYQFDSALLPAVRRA
How it was run: as §1

[9] = biological target: T6, ELK3 (Homo sapiens, UniProt P41970 1-407); details: protein: recombinant; tags: N-terminal GST; dsDNA, one strand shown
T6 sequence: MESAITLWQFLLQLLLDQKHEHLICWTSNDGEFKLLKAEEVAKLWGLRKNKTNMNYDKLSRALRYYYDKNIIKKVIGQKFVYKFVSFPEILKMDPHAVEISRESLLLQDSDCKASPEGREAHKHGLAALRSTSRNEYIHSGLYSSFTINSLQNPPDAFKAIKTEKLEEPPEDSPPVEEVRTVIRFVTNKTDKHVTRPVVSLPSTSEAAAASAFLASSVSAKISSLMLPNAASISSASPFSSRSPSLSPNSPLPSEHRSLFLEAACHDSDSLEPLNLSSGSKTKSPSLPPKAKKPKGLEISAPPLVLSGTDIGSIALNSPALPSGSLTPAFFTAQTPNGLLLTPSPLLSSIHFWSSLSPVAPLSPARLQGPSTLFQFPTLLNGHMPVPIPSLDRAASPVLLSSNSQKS
How it was run: as §1

[10] = biological target: T7, FEV (Homo sapiens, UniProt Q99581 1-238); details: protein: recombinant; tags: N-terminal GST; dsDNA, one strand shown
T7 sequence: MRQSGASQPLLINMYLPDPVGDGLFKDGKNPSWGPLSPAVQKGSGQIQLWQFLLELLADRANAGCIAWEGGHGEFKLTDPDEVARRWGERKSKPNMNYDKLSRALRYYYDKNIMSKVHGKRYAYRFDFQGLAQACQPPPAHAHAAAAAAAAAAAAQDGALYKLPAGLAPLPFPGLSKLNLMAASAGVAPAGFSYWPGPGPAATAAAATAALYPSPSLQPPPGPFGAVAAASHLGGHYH
How it was run: as §1

[11] = biological target: ETV5 (Homo sapiens, UniProt P41161 1-510); details: protein: recombinant; tags: N-terminal GST; dsDNA, one strand shown
Chain of ETV5 (P41161 whole entry): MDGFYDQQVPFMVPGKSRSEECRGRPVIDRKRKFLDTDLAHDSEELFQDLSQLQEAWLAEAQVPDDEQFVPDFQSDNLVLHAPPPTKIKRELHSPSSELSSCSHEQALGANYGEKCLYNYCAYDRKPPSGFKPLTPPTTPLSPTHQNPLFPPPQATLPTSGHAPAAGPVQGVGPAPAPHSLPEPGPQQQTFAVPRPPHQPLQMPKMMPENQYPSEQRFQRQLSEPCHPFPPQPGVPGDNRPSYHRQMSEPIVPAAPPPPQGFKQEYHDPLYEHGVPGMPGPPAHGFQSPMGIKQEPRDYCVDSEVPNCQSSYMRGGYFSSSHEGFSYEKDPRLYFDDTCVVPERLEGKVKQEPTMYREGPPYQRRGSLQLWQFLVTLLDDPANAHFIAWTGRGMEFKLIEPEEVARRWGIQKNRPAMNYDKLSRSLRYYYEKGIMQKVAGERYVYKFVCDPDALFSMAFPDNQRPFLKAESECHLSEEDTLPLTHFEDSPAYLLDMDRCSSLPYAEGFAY
How it was run: as §1

[12] = biological target: HSF1 (Homo sapiens, UniProt Q00613 1-529); details: protein: recombinant; tags: N-terminal GST; chain copies: 3; dsDNA, one strand shown
Chain of HSF1 (Q00613 whole entry): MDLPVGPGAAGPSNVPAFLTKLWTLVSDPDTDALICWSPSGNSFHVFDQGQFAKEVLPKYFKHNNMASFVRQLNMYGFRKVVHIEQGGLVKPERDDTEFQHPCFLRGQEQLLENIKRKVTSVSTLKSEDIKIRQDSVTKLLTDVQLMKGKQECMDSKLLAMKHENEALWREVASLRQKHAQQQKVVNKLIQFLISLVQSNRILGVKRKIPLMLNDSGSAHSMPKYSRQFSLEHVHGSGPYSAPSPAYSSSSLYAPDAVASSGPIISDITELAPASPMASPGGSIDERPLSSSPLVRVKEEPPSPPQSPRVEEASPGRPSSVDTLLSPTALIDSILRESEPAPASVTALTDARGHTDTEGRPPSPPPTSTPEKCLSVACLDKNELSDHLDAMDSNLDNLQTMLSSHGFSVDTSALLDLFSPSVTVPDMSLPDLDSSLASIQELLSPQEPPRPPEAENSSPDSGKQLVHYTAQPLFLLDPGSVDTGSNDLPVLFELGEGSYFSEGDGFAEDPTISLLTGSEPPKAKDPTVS
How it was run: as §1

[13] = biological target: T8, SPIC (Homo sapiens, UniProt Q8N5J4 1-248); details: protein: recombinant; tags: N-terminal GST; dsDNA, one strand shown
T8 sequence: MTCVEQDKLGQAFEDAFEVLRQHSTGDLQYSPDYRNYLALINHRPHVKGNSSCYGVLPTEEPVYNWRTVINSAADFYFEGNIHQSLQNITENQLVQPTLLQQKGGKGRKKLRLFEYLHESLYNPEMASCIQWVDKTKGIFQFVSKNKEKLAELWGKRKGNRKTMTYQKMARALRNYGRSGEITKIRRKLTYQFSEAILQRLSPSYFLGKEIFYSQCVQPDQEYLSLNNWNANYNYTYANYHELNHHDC
How it was run: as §1

[14] = biological target: ELF4 (Homo sapiens, UniProt Q99607 1-663); details: protein: recombinant; tags: N-terminal GST; dsDNA, one strand shown
Chain of ELF4 (Q99607 whole entry): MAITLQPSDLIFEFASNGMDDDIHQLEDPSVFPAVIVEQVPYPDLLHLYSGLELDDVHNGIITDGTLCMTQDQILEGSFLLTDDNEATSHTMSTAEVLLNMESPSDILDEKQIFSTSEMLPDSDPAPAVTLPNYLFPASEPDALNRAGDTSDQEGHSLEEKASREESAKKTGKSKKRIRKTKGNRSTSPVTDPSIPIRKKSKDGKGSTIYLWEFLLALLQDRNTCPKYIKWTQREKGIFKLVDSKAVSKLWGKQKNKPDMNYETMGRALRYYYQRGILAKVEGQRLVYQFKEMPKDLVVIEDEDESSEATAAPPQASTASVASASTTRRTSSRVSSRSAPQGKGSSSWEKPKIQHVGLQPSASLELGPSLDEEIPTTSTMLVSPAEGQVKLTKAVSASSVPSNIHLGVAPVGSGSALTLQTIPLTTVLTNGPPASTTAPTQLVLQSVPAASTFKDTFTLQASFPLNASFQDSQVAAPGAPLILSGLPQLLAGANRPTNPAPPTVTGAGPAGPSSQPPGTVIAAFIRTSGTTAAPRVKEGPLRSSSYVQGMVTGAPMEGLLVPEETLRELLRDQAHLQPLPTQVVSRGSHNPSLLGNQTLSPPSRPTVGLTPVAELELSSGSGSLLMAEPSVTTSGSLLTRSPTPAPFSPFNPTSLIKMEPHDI
How it was run: as §1

[15] = biological target: T9, ELK4 (Homo sapiens, UniProt P28324-2 1-405); details: protein: recombinant; tags: N-terminal GST; dsDNA, one strand shown
T9 sequence: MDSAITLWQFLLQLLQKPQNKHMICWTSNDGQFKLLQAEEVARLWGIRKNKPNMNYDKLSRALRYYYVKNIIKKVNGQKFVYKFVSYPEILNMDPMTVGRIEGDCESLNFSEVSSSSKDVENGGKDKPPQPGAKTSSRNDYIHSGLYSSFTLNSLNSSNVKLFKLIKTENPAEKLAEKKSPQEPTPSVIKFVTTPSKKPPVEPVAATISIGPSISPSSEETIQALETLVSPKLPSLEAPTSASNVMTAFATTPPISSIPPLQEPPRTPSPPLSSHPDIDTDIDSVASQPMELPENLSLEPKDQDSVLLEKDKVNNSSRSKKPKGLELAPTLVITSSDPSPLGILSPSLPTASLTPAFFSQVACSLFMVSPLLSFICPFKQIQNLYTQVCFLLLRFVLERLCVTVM
How it was run: as §1

[16] = biological target: T10, ETV2 (Homo sapiens, UniProt O00321 1-342); details: protein: recombinant; tags: N-terminal GST; dsDNA, one strand shown
T10 sequence: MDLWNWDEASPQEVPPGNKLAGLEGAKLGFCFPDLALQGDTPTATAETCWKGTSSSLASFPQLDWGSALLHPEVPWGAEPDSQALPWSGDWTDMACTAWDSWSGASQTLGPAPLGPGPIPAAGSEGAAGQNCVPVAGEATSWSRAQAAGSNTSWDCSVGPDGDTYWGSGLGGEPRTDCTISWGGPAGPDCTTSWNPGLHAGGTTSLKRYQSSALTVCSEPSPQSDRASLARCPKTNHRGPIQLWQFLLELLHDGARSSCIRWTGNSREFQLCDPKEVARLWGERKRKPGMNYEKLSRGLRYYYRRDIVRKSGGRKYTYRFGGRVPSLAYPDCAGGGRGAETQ
How it was run: as §1

[17] = biological target: T11, ELF3 (Homo sapiens, UniProt P78545 1-371); details: protein: recombinant; tags: N-terminal GST; dsDNA, one strand shown
T11 sequence: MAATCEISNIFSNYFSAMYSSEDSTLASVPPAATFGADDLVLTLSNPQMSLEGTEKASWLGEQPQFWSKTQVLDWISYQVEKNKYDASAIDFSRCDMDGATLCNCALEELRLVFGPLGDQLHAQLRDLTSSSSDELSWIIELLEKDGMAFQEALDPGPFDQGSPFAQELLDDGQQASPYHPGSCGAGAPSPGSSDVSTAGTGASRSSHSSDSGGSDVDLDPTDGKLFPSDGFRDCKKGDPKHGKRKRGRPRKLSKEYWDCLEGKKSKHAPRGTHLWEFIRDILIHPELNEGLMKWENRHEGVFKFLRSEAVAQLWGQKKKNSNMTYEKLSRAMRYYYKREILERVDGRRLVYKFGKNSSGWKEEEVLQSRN
How it was run: as §1

[18] = biological target: CRX (Homo sapiens, UniProt O43186 1-299); details: protein: recombinant; tags: N-terminal GST; dsDNA, one strand shown
Chain of CRX (O43186 whole entry): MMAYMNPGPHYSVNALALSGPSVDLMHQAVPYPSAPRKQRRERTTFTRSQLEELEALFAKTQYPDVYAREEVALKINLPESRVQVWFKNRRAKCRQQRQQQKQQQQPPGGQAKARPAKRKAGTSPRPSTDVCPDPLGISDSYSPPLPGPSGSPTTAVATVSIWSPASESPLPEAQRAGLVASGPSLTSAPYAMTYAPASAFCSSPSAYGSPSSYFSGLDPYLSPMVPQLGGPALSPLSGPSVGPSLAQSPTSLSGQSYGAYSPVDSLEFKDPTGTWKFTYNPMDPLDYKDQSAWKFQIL
How it was run: as §1

[19] = biological target: ETV1 (Homo sapiens, UniProt P50549 1-477); details: protein: recombinant; tags: N-terminal GST; dsDNA, one strand shown
Chain of ETV1 (P50549 whole entry): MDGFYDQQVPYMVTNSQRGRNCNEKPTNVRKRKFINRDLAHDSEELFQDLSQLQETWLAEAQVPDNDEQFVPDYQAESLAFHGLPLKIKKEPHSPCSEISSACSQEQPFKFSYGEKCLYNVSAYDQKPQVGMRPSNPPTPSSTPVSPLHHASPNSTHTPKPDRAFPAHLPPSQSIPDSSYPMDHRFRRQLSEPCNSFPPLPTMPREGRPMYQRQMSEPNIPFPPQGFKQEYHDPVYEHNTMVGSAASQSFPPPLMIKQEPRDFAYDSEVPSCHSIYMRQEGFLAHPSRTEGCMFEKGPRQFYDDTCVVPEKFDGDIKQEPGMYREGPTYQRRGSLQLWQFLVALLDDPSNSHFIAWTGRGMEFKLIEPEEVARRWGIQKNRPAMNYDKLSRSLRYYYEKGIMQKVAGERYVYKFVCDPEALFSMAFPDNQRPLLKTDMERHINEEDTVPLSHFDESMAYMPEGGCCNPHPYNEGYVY
How it was run: as §1

TAACTT
binding signal [1]: 1.41 fold enrichment (6-mer frequency, TF over GST control) | binding signal [2]: 1.39 fold enrichment (6-mer frequency, TF over GST control) | binding signal [3]: 1.34 fold enrichment (6-mer frequency, TF over GST control) | binding signal [4]: 1.34 fold enrichment (6-mer frequency, TF over GST control) | binding signal [5]: 1.46 fold enrichment (6-mer frequency, TF over GST control) | binding signal [6]: 1.35 fold enrichment (6-mer frequency, TF over GST control) | binding signal [7]: 1.62 fold enrichment (6-mer frequency, TF over GST control) | binding signal [8]: 1.43 fold enrichment (6-mer frequency, TF over GST control) | binding signal [9]: 1.27 fold enrichment (6-mer frequency, TF over GST control) | binding signal [10]: 1.51 fold enrichment (6-mer frequency, TF over GST control) | binding signal [11]: 1.45 fold enrichment (6-mer frequency, TF over GST control) | binding signal [12]: 1.28 fold enrichment (6-mer frequency, TF over GST control) | binding signal [13]: 1.56 fold enrichment (6-mer frequency, TF over GST control) | binding signal [14]: 1.33 fold enrichment (6-mer frequency, TF over GST control) | binding signal [15]: 1.32 fold enrichment (6-mer frequency, TF over GST control) | binding signal [16]: 1.59 fold enrichment (6-mer frequency, TF over GST control) | binding signal [17]: 1.35 fold enrichment (6-mer frequency, TF over GST control) | binding signal [18]: 1.56 fold enrichment (6-mer frequency, TF over GST control) | binding signal [19]: 1.33 fold enrichment (6-mer frequency, TF over GST control)
